Test [1] in a line: AP1 Signaling Pathway (AID 357; active means well fitted curve in either direction with a large enough effect, not every such curve was filed as active; further: on the % scale 0 is the no-effect control and ±100 the full control effect). The settings on record: ME-180 AP-1-bla reporter, EGF-induced, beta-lactamase ratio, 5 h; at 7.69 µM (top of the series) unless noted. In short, it runs like this: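 In this screen, ME-180 cells in Opti-MEM with 0.5% dialyzed FBS received EC50 EGF and compound titrations for 5 h. AP-1 reporter beta-lactamase was detected via CCF4 ratio, giving AC50 for positive and negative modulators.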

Test [2] concerns the target Cytochrome P450 1A2 (Homo sapiens) (UniProt P05177). Briefly: p450-cyp1a2 (AID 410; calls by dose curve; further: potency means the concentration at half of the fitted maximal effect;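 on activity change, negative = inhibition: -100% = full effect of reference inhibitor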). In short, it runs like this:
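20nM CYP1A2, 100uM Luciferin-ME (=Km), 100mM KPO4; cpd 10 min RT; +NADPH regen, 60 min RT; stop/detect 20 min; luminescence. Normalized to furafylline 57 uM = full inhibition.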

The nature of test [3]: NFAT Signaling Pathway (AID 444; active means well fitted curve in either direction with a large enough effect, not every such curve was filed as active;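 further: carbachol stimulus at about its EC50 of 1 µM final; on the % scale 0 is the no-effect control and ±100 the full control effect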). The note with it: Jurkat NFAT-bla M1, carbachol, beta-lactamase ratio, 5 h; at 7.69 µM (top of the series) unless noted. The procedure, abridged: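 Read-out: CCF4 FRET ratio (460 nm/530 nm) after 1 h RT dye loading, used for %activity and AC50 from titration series. Cells: Jurkat NFAT-β-lactamase/M1 line, treated with compound plus 1 uM carbachol for 5 h, 37 °C.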

Test [4] can be described thus: Stat Signaling Pathway (AID 446; active means well fitted curve in either direction with a large enough effect, not every such curve was filed as active;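 further: ME-180 cervical cancer cells given 40 pM IL-6 alongside compound; SIE-controlled beta-lactamase reporter measured as 460/530 nm FRET emission ratio; on the % scale 0 is the no-effect control and ±100 the full control effect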). The settings on record: ME-180 (cervical carcinoma) SIE beta-lactamase reporter, IL-6 stimulated, 5 h; at 7.69 µM (top of the series) unless noted. In short, it runs like this:
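FRET read-out (405 nm excitation, 460/530 nm emission) of a beta-lactamase reporter under a STAT-inducible element in ME-180 cervical carcinoma cells. Cells with compound receive 40 pM IL-6 for 5 h. Values are normalised to AC90 stimulation and AC90 JAK-inhibitor controls.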

Test [5] has as its target Glucocorticoid receptor (Homo sapiens) (UniProt P04150). Briefly: GR-EFC Redistribution (AID 451; calls by dose curve; further: potency means the concentration at half of the fitted maximal effect). The settings on record: CHO-K1 GR-EFC translocation, beta-gal luminescence, 2 h. In short, it runs like this: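 Translocation of GR-ED fusion to nuclear EA restores b-gal, read by luminescence after 1 h room-temperature detection. Engineered CHO-K1 biosensor cells, 1,000/well, exposed 2 h at 37 C to titrations up to 46 uM final.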

Test [6] has as its target Mitogen-activated protein kinase 10 (Mus musculus) (UniProt Q61831). As to the kind of experiment: JNK3 AlphaScreen Assay (AID 530; active means well fitted curve in either direction with a large enough effect, not every such curve was filed as active;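 further: kinase came from lysate of stimulated human HepG2 cells; signal reports phosphorylation of biotinylated GST-cJun 1-79 at Ser73 with 10 µM ATP; on the % scale 0 is the no-effect control and ±100 the full control effect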). In short, it runs like this: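 Kinase buffer: 20 mM Tris-HCl pH 7.6, 10 mM MgCl2, 1 mM DTT, 0.1 mM Na3VO4, 0.01% Tween-20; ATP 10 uM. Substrate biotin-GST-cJun(1-79), enzyme from activated HepG2 lysates. Detection by Ser73 phospho-antibody AlphaScreen.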
For orientation: Bead proximity is the source of the signal in Alpha formats.

Test [7] deals with 3',5'-cyclic-AMP phosphodiesterase 4B (Homo sapiens) (UniProt Q07343). Briefly: qHTS Assay for Inhibitors of PDE-IV (AID 607; active means well fitted activation curve with a large enough effect in the main read-out, with a control signal flat, not every such curve was filed as active; further: % of control where 0% means no effect). In short, it runs like this:
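Cell-based read-out of cAMP via a modified cyclic nucleotide-gated channel and membrane potential dye (535/590 nm) in HEK293 cells expressing PDE4 endogenously. Compounds tested up to 22.9 uM final; 100 uM RO 20-1724 reference.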
Background: qHTS replaces the single test concentration by a dilution series.

Test [8] in a line: qHTS Assay for Lipid Storage Modulators (AID 1519; calls by dose curve). The settings on record: Drosophila S3 cells, BODIPY lipid droplet/cell ratio, laser cytometry, cells loaded with oleic acid; for activity change, negative = inhibition: at 57.5 µM (top of the series). The procedure, abridged: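 Cells seeded at 5,000 per well were treated with compounds over a concentration series and loaded with oleic acid (400 uM, as added). Lipid droplet fluorescence (488 nm excitation, 500-530 nm channel) was read by laser-scanning cytometry and normalized to 20 uM Triacsin C.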

A short description of test [9]: Primary qHTS for small molecule stabilizers of the endoplasmic reticulum resident proteome: Secreted ER Calcium Modulated Protein (SERCaMP) assay (AID 1508630). Further: on the % scale 0 is the no-effect control and ±100 the full control effect. The procedure, abridged:
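The SH-SY5Y reporter protocol was run at 3 concentrations up to 38.3 uM (primary) or 11 concentrations (follow-up): 16 h compound, 100 nM thapsigargin for 4 h, then extracellular luciferase luminescence.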

For test [10], the target named is Glucocorticoid receptor (Homo sapiens) (UniProt P04150). As to the kind of experiment: GR-GFP Redistribution (AID 450;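 active means compounds whose dose series gives a full or clear partial fitted curve of increased nuclear translocation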; further: potency means the concentration at half of the fitted maximal effect). The settings on record: U2OS GR-GFP nuclear translocation, laser cytometry, 2 h.
For test [11], the target named is Cytochrome P450 3A4 (Homo sapiens) (UniProt P08684). As to the kind of experiment: qHTS Assay for Inhibitors and Substrates of Cytochrome P450 3A4 (AID 884). Further: potency means the concentration at half of the fitted maximal effect; nearly all actives have a fitted effect of over 50% in size. In short, it runs like this: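 Luminescent readout of luciferin produced by CYP3A4 (20 nM) dealkylation of Luciferin-PPXE, 25 uM (its KM). NADPH-driven reaction ran 60 min at RT after 10 min compound preincubation; data scaled to 57 uM ketoconazole as 100% inhibition.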

The target is the same in test [12]. As to the kind of experiment: qHTS Assay for Activators of Cytochrome P450 3A4 (AID 885). Further: nearly all actives have a fitted effect of over 65% in size. The procedure, abridged: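 Luminescent readout of luciferin formed from 25 uM Luciferin-PPXE (KM level) by 20 nM CYP3A4 in 200 mM KPO4, with 60 min NADPH-driven reaction at room temperature after 10 min compound exposure. Ketoconazole (57 uM) defined 100% inhibition.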
Test [13] addresses Cytochrome P450 2C19 (Homo sapiens) (UniProt P33261). As to the kind of experiment: qHTS Assay for Inhibitors and Substrates of Cytochrome P450 2C19 (AID 899). Further: potency means the concentration at half of the fitted maximal effect; nearly all actives have a fitted effect of over 60% in size. In short, it runs like this: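 Reactions contain 5nM enzyme, 10uM Luciferin-H EGE (KM) and 50mM KPO4; compound preincubates 10 min at 37C, NADPH regeneration starts turnover for 60 min. Luminescence after detection reagent gives activity.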

The nature of test [14]: Confirmation and Secondary Assay for Modulators of Hemoglobin Beta Chain Splicing at IVS2 654 locus (AID 910).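 Further: HeLa cells stably carrying EGFP split by mutant beta-globin IVS2-654 intron; per-well total GFP intensity by laser scanning cytometry after 2-day treatment; % of control where 0% means no effect.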 The procedure, abridged: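 Readout: per-well total peak green fluorescence (488 nm ex, 500–520 nm em) from objects 5–250 µm, reflecting correct splicing of an EGFP-654 reporter. Compounds were applied for 2 days at 37 °C to overnight-plated HeLa EGFP-654 cells; controls were DMSO and 500 nM IVS2-654 PNA.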

Test [15] in a line: Confirmation and Secondary Assay for Modulators of Hemoglobin Beta Chain Splicing at IVS2 705 locus (AID 930).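 Further: HeLa cells stably expressing the EGFP-705 splicing reporter; % of control where 0% means no effect.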 The procedure, abridged:
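Restored EGFP fluorescence after 2-day compound exposure reports splicing correction in IVS2-705 EGFP reporter HeLa cells; positive control was 500 nM splice-blocking PNA oligo. Signal measured as well total peak GFP intensity (488 nm excitation).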

Test [16] deals with Ubiquitin carboxyl-terminal hydrolase 1 (Homo sapiens) (UniProt O94782). Briefly: Inhibitors of USP1/UAF1: Pilot qHTS (AID 504865).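 Further: rhodamine fluorescence freed from ubiquitin-rhodamine substrate followed over time; top concentration of the series differs between compounds; on the % scale 0 is the no-effect control and ±100 the full control effect; nearly all actives have a fitted effect of over 35% in size.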 In short, it runs like this: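 In 50mM HEPES pH 7.8 containing 0.5mM EDTA, 1mM TCEP, 0.1 mg/ml BSA and 0.01% Tween-20, 1nM USP1/UAF1 is exposed to compound for 15 min, then Ub-Rho (150nM final) is added and fluorescence is read over time.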
The target of test [17] is Lysosomal acid glucosylceramidase (Homo sapiens) (UniProt P04062). Briefly: Glucocerebrosidase-p2 (AID 348; in the data active means potency below about 10 µM; further: potency means the concentration at half of the fitted maximal effect). The settings on record: purified GBA, blue fluorogenic substrate, 40 min. In short, it runs like this: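 Normal human glucocerebrosidase (0.2 nM) with blue fluorogenic substrate (80 uM final) in citrate/phosphate pH 5.9 with 10mM sodium taurocholate, 0.01% tween-20; 40 min RT, NaOH/glycine stop; fluorescence Ex 365/Em 440; AC50 from a titration from 0.6 nM upwards.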

The target of test [18] is Cytochrome P450 2C9 (Homo sapiens) (UniProt P11712). As to the kind of experiment: qHTS Assay for Inhibitors and Substrates of Cytochrome P450 2C9 (AID 883). Further: potency means the concentration at half of the fitted maximal effect; nearly all actives have a fitted effect of over 60% in size. The procedure, abridged: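 Turnover of Luciferin-H (100uM, KM) by 10nM human CYP2C9 was measured over 60 min at 37C with NADPH regeneration; inhibitors and some substrates reduce luminescence. Data normalized to sulphaphenazole 57uM.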

For test [19], the target named is Dual specificity protein kinase CLK4 (Homo sapiens) (UniProt Q9HAZ1). As to the kind of experiment: qHTS Assay for Inhibitors of CDC-like Kinase 4 (Kinase-Glo Assay) (AID 1770). Further: on the % scale 0 is the no-effect control and ±100 the full control effect; nearly all actives have a fitted effect of over 65% in size. In short, it runs like this: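 Substrate mix (RS peptide 100 uM, ATP 1 uM) dispensed, compound pinned in, then Clk4 added to 25 nM final. Incubated 4.5 h at RT; Kinase-Glo reagent added, luminescence read after 5 min.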

Test [20] shares this target. As to the kind of experiment: qHTS Assay for Inhibitors of CDC-like Kinase 4 (ADP-Glo Assay) (AID 1771). Further: on the % scale 0 is the no-effect control and ±100 the full control effect; nearly all actives have a fitted effect of over 70% in size. In short, it runs like this: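 25 nM Clk4, 100 uM RS peptide, 1 uM ATP (final); 2 mM MgCl2, 0.5 mM EGTA, 2.5 mM DTT, 0.01% Triton X-100; 1 hr RT. ADP-Glo readout: ATP depletion 45 min, conversion/luciferase 30 min, luminescence.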
Test [21] shares this target. As to the kind of experiment: qHTS Assay for Inhibitors of CDC-like Kinase 4 (ADP-FP Assay) (AID 1795).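 Further: recombinant human CLK4 phosphorylating RS repeat peptide at 1 µM ATP; on the % scale 0 is the no-effect control and ±100 the full control effect; nearly all actives have a fitted effect of over 60% in size.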 The procedure, abridged:
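Clk4 6.25 nM; RS peptide 100 uM; ATP 1 uM; 25 mM Tris pH 7.5, 10 mM MgCl2; 1 h reaction. ADP detected via antibody/orange tracer FP displacement; TG003 positive control.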

Setting [22] is: measured here: cell count channel max response.
The mark [23] stands for this setting: measured here: lipid channel max response.

Results filed as inconclusive are left out. Activity calls are given as the source filed them. Unless noted, the call rests on the fitted dose curve; in most records, active means well fitted curve in the direction sought with a large enough effect; inconclusive means small, poorly fitted or top-dose-only effect, or another doubt; inactive means no such curve, though single readings can be large; an effect the other way counts as inactive or inconclusive. Some results are limits rather than exact numbers.

We go through 6 compounds from PubChem BioAssay (NCATS).

Chain of Glucocorticoid receptor (Homo sapiens) (P04150 whole entry, looked up, the tested form may be a part): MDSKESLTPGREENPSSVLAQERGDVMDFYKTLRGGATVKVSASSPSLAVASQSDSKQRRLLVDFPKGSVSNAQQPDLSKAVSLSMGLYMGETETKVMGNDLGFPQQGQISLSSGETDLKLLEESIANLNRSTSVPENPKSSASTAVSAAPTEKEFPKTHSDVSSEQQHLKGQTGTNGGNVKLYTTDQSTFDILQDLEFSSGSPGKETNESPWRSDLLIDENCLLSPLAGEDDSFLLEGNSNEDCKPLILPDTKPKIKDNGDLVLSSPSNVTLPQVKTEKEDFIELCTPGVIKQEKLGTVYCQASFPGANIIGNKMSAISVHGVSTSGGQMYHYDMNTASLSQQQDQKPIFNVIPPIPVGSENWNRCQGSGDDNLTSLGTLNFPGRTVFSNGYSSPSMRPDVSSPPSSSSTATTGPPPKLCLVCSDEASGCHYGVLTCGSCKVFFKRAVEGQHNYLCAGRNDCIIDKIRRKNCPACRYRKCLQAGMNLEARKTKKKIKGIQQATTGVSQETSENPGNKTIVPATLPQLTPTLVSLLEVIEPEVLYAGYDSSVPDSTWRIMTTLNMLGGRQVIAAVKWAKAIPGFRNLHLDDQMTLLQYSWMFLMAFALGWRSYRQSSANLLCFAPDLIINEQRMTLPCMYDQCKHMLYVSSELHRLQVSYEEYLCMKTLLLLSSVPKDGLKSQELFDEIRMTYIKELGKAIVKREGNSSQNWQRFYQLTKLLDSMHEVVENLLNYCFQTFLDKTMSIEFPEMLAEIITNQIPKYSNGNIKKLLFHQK
Chain of Dual specificity protein kinase CLK4 (Homo sapiens) (Q9HAZ1 whole entry, looked up): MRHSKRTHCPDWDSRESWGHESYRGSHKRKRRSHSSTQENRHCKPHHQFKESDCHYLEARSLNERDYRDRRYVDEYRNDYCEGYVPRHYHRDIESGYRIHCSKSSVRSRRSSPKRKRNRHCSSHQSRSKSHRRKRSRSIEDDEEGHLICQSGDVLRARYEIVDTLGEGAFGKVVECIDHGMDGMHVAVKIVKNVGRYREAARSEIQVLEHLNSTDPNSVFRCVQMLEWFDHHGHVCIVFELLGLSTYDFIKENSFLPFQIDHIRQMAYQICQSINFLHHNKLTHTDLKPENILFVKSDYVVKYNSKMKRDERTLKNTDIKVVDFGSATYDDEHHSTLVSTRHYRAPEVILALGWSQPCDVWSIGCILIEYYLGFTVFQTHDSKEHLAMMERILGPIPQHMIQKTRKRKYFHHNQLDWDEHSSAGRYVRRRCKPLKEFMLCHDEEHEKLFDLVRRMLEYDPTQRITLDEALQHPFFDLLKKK
Chain of Cytochrome P450 3A4 (Homo sapiens) (P08684 whole entry, looked up): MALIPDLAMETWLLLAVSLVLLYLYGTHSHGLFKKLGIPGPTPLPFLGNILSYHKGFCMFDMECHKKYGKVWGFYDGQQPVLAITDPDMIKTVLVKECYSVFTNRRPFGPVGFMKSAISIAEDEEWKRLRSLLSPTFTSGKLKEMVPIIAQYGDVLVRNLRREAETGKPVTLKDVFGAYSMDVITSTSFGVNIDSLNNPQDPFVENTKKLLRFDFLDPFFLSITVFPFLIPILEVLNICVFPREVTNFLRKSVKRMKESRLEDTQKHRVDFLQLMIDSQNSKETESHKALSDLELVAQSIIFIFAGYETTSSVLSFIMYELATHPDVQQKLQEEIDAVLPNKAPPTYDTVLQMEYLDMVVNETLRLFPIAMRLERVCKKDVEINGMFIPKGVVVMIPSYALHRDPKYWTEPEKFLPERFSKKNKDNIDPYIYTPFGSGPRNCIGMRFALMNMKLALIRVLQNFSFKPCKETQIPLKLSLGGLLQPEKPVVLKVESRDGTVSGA
Chain of Ubiquitin carboxyl-terminal hydrolase 1 (Homo sapiens) (O94782 whole entry, looked up): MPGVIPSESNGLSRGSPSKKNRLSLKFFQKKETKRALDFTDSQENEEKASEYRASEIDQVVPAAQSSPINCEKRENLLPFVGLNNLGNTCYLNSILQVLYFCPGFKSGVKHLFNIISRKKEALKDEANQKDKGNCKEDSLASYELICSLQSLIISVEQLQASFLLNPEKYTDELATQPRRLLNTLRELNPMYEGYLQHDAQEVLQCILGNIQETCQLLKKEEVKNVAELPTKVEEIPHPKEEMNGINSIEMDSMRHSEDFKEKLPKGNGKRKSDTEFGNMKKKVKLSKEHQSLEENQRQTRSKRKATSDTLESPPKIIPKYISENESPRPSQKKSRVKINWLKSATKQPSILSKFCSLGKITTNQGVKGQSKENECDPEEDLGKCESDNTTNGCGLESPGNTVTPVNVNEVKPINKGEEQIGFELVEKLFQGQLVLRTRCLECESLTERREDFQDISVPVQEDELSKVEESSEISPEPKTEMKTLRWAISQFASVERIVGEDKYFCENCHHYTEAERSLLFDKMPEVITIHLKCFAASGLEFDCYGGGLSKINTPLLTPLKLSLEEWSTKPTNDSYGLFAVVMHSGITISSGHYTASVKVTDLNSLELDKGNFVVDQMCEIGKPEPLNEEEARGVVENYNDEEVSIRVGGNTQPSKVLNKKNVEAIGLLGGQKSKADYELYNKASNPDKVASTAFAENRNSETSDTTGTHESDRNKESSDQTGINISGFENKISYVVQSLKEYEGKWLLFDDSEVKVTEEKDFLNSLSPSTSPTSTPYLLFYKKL
Chain of Cytochrome P450 1A2 (Homo sapiens) (P05177 whole entry, looked up): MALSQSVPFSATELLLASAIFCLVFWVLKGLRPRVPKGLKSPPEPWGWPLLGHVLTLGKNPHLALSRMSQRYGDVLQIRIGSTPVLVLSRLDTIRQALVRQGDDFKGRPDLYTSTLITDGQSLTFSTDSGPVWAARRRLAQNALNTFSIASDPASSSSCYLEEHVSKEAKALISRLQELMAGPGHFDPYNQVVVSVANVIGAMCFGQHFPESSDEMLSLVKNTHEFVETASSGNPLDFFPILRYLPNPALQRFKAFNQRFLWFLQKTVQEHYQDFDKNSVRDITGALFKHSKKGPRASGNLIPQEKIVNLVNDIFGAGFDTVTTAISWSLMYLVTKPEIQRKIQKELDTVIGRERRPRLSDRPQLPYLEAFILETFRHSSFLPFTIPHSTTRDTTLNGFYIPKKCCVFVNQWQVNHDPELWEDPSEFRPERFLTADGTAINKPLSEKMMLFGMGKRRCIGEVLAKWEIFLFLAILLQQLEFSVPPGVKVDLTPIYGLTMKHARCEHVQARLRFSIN
Chain of 3',5'-cyclic-AMP phosphodiesterase 4B (Homo sapiens) (Q07343 whole entry, looked up): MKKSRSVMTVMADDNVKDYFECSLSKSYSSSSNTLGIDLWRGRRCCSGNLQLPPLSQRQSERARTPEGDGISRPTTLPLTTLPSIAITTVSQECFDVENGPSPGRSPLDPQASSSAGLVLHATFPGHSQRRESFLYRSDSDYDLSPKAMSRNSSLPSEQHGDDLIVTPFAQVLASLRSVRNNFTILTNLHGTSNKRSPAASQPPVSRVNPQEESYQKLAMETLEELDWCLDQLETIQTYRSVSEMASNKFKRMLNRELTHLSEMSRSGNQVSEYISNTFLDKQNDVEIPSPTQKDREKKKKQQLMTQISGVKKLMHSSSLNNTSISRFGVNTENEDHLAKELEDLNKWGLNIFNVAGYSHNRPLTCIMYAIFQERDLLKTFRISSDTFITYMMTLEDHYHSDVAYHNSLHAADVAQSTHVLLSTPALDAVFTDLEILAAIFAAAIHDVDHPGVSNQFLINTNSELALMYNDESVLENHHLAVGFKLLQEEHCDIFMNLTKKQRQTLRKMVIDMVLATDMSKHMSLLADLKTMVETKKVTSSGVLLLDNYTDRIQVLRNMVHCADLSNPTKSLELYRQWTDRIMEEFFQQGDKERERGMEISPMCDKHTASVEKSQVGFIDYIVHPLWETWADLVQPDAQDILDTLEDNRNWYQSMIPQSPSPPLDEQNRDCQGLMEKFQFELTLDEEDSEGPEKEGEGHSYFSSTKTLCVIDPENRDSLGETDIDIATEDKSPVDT
Chain of Cytochrome P450 2C19 (Homo sapiens) (P33261 whole entry, looked up): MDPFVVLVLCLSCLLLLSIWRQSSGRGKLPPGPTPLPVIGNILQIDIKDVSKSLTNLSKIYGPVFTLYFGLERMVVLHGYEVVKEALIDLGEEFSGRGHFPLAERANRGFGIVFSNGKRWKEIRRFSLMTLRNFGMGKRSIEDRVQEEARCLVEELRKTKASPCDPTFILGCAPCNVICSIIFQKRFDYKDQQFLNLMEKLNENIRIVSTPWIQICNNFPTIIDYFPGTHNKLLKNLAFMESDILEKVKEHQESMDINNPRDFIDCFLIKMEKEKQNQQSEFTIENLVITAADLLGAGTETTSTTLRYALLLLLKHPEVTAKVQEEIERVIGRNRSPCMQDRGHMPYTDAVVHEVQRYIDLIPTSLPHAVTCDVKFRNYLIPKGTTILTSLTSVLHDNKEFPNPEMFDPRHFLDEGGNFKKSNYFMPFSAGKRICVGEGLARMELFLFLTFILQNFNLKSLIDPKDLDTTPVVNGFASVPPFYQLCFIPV
Chain of Cytochrome P450 2C9 (Homo sapiens) (P11712 whole entry, looked up): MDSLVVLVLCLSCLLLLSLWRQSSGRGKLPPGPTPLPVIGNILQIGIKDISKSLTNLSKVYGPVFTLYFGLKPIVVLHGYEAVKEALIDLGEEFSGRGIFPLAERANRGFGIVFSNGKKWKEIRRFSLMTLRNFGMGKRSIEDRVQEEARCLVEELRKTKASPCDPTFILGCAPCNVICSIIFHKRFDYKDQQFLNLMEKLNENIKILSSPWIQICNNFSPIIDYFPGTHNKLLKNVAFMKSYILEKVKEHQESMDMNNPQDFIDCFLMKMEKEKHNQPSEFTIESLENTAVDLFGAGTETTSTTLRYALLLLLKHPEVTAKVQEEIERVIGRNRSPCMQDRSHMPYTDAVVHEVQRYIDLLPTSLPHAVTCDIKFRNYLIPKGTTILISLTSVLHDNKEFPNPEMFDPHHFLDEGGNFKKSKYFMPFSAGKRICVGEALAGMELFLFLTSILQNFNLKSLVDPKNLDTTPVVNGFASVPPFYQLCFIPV

Consider `O=C(c1cnccn1)N1CCC2(CCN(Cc3nccs3)CC2)CC1`, for which the activity change, negative = inhibition is 2.79% (inactive) in [1], 9.93% (inactive) in test [3] and 2.95% (inactive) in [8]. The Potency entry in test [2], in [7] and in test [9] was “inactive” throughout. For the same compound, in test [4], the activity, negative = inhibition is 3.3% (inactive). The Potency in test [5] was > 46 µM (inactive). Also, the result in [6] was inactive. Also, the max response in test [8] (setting [22]) was -0.576%; in test [8] (setting [23]), 4.52%.
As to `COc1ccccc1-c1cncnc1Nc1ccc(F)cc1`, the activity change, negative = inhibition was -12.4% (inactive) in [1], 1.41% (inactive) in test [3] and 10.5% (inactive) in test [8]. The Potency is 7.94 µM (active) in test [2]; > 46 µM (inactive) in test [10]; > 46 µM (inactive) in [5]; 0.158 µM (active) in test [11]; 5.01 µM (active) in [13]. In test [4], the activity, negative = inhibition was 4.34% (inactive). In addition, the call in test [6], in [14] and in [15] was inactive. For the same compound, the Potency entry in [7], in test [12], in [16] and in [9] was “inactive” throughout. The max response turned out to be 9.46% in test [8] (setting [22]) and 20.1% in test [8] (setting [23]).
Turning to `O=c1c(-c2cccs2)nc2cncnc2n1Cc1ccccc1`, the Potency was > 11.4 µM (inactive) in test [17]; 2.51 µM (active) in test [2]; > 9.22 µM (inactive) in test [10]; > 46 µM (inactive) in test [5]; 1.26 µM (active) in test [18]; 6.31 µM (active) in test [11]. Further, the activity change, negative = inhibition is -16.8% (inactive) in test [1] and 1.15% (inactive) in [3]. Further, the activity, negative = inhibition in test [4] is 7.21% (inactive). Besides, in test [6], the compound was called inactive. The Potency result in test [12], in [19], in [20], in test [21], in test [16] and in test [9] was “inactive” throughout.
Regarding `c1csc(CNc2ncncc2-c2ccc3c(c2)OCO3)c1`, the results for the activity change, negative = inhibition in [1], in test [3] and in test [8] were -9.82% (inactive), -6.2% (inactive) and 6.61% (inactive), respectively. The Potency in [2] was 0.2 µM (active); in test [10], > 46 µM (inactive); in [5] it was > 46 µM (inactive); in [18] it was 0.316 µM (active); in test [13], 0.794 µM (active). Moreover, the activity, negative = inhibition in [4] is 6.16% (inactive). The call in test [6], in [14] and in test [15] was inactive. Moreover, the max response in test [8] (setting [22]) was found to be 0.346%; in test [8] (setting [23]), 8.95%. Also, the Potency entry in [16] and in [9] was “inactive” each time.
For the compound `Cc1noc(C)c1C(=O)N1CCC2(CC1)CN(C(=O)Nc1cccc(F)c1)C2`, the activity change, negative = inhibition in test [1] was 6.42% (inactive); in [3] it was 19.9% (inactive); in test [8] it was 1.43% (inactive). Moreover, the Potency result in [2], in test [7] and in [9] was “inactive” in each case. The activity, negative = inhibition in test [4] is 0.457% (inactive). Besides, the Potency in test [5] was > 46 µM (inactive). The compound was classed as inactive in test [6]. In addition, the max response in test [8] (setting [22]) was -7.63%; in test [8] (setting [23]), -0.901%.
As for `CC(C)NC(=O)N1CCCC2(CCN(C(=O)c3ccncc3)CC2)C1`, the Potency is > 11.4 µM (inactive) in test [17] and > 46 µM (inactive) in test [5]. In addition, the results for the activity change, negative = inhibition in test [1] and in test [8] were -8.19% (inactive) and 3.7% (inactive), respectively. The activity, negative = inhibition in test [4] was -5.11% (inactive). In addition, the compound was classed as inactive in test [6]. Also, the Potency entry in test [7], in test [12] and in test [9] was “inactive” throughout. For the same compound, the max response was found to be 13.8% in test [8] (setting [22]) and 22% in test [8] (setting [23]).
